Compound activity from PubChem BioAssay.
ELG1 repair inh: ELG1-dependent DNA repair inhibition | AID 504467 | HEK293T ELG1-luciferase reporter, luminescence, 16 h; DNA damage induced by 5-fluorouridine | 2.3% of 330,000 active | Potency, µM (doses to about 46.1 µM), without a hit: at the highest dose activity change, negative = inhibition, actives largely listed as inhibitors; also: potency is read from the fitted curve at half-maximal effect; nearly all actives have a fitted effect of over 55% in size
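DMSO vehicle served as the neutral condition. Each well held 2,000 cells given 5-fluorouridine plus compound; after 16 hr at 37 °C/5% CO2, ONE-Glo was added and luciferase measured 30 min later.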
DT40 TDP1 CPT: DT40-hTDP1 cell growth loss with CPT | chicken DT40 Tdp1-/-;hTDP1 cells + 20 nM CPT, ATP luminescence, 48 h | Potency, µM (highest dose often 46.2 µM), for the others: at the top dose activity change, negative = growth inhibition, usual class: inhibitors | 12% of 420,000 active; also: potency is read from the fitted curve at half-maximal effect; nearly all actives have a fitted effect of over 55% in size
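Cell growth measured by CellTiter-Glo luminescence after a minimum 48 h, 37 C compound exposure with 20 nM CPT in Tdp1-knockout DT40 cells stably expressing hTDP1, seeded 400/well; qHTS titration format.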
VP16 counter: counter-screen for ROR gamma inhibitors: Gal4-VP16 reporter; Drosophila S2 Gal4-VP16 UAS-luciferase, luminescence, 20 h; Potency, µM (series often up to 53.6 µM), for inactives: top-dose activity, negative = inhibition, actives largely listed as inhibitors; 3.5% of 310,000 active;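 also: Gal4-VP16 expression switched on by copper sulfate through the metallothionein promoter; potency is read from the fitted curve at half-maximal effect; nearly all actives have a fitted effect of over 50% in size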
IL1B secr inh: blocks inflammasome-driven IL-1 beta release; THP-1 LPS/ATP IL-1B secretion, AlphaLISA, 16 h; hits give low values; 4.7% of 360,000 active; activity change, % at 57.5 µM; in the data active = activity change below about -50%; inconclusive = mostly about -30% to -49%
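Secreted IL-1B measured by AlphaLISA bead assay after 16 h compound exposure of THP-1 cells; compounds (final up to 57.5 uM) added 1 h before LPS (250 ng/mL) and ATP (1.25 mM) stimulation; lower signal means less secretion.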
DT40 TDP1 no CPT: qHTS for Inhibitors of human tyrosyl-DNA phosphodiesterase 1 (TDP1): qHTS in cells in absence of CPT; DT40 Tdp1-/- hTDP1 cells, no CPT, ATP luminescence, 48 h; Potency, µM (highest dose often 46.2 µM), for the others: at the top dose activity change, negative = growth inhibition, actives largely listed as inhibitors; 15% of 420,000 active; also: potency is read from the fitted curve at half-maximal effect; nearly all actives have a fitted effect of over 55% in size
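Growth kinetics read by CellTiter-Glo luminescence after ≥48 hr at 37 °C. Cells: DT40 Tdp1-/- stably carrying human TDP1, 400 per well, compound exposure in the absence of CPT (DMSO vehicle).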
RORgamma inh: blocks mouse ROR gamma transcriptional activity; P51450; Drosophila S2 Gal4-RORgamma UAS-luciferase reporter, 20 h; Potency, µM (series often up to 53.6 µM), for inactives: top-dose activity change, negative = inhibition, actives largely listed as inhibitors; 5.4% of 310,000 active; also: potency is read from the fitted curve at half-maximal effect; nearly all actives have a fitted effect of over 60% in size
Target sequence (P51450 whole entry, looked up, the tested form may be a part): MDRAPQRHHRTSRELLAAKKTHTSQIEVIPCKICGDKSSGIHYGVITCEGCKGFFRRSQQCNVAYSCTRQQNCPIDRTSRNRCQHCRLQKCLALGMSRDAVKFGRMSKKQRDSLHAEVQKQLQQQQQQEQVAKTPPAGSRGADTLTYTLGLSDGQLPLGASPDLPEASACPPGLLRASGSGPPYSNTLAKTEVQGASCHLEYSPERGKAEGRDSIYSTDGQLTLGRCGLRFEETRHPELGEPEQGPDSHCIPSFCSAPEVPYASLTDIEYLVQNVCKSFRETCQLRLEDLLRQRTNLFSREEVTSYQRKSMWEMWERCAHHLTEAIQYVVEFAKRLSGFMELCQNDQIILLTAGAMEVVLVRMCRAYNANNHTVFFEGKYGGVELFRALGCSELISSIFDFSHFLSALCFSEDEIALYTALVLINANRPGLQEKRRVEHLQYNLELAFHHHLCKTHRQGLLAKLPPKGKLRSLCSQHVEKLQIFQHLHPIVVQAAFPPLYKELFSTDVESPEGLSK
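Stably transfected Drosophila Schneider cells are the test system, with ROR gamma fused to Gal4 and luciferase under UAS control; luminescence is read after 20 hr of 700 uM copper sulfate induction at ambient temperature.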
The depositor's hits bear a star; [ ] = remark or other dose. Most compounds without a hit are left out; they make up all but 21% or so of the library. Unless noted, calls follow the shape of the dose curve; as a rule, active = well fitted curve in the direction sought with a large enough effect; inconclusive = small, poorly fitted or top-dose-only effect, or another doubt; inactive = no such curve, though single readings can be large; an effect the other way counts as inactive or inconclusive. % is scaled to controls: 0 for no effect and ±100 for the full control effect.

What do the screens show for `COc1ccc(C2(C)C(C#N)C(=O)NC(=O)C2C#N)cc1` (configuration not stated)?
DT40 TDP1 CPT: -57.7%; IL1B secr inh: 23.8; DT40 TDP1 no CPT: 2.31µM*

How did COc1cc(NC(=S)N2c3ccccc3CC2C)cc(OC)c1 (configuration not stated) do in these assays?
ELG1 repair inh: -15.3%; DT40 TDP1 CPT: 17.8%; VP16 counter: 17.8µM*; IL1B secr inh: 31.1; DT40 TDP1 no CPT: -11.0%; RORgamma inh: 8.91µM*

Results for CCOC(=O)N1CCN(S(=O)(=O)c2ccc(C(=O)Nc3nc4ccc(F)cc4s3)cc2)CC1 ?
ELG1 repair inh: -23.6%; DT40 TDP1 CPT: 8.2µM*; VP16 counter: 7.1%; IL1B secr inh: -18.9; DT40 TDP1 no CPT: 6.51µM*; RORgamma inh: -13.7%

Results for CCOC(=O)c1c(NC(=O)C[n+]2ccc(Cc3ccccc3)cc2)sc(C)c1C ?
ELG1 repair inh: inconclusive; DT40 TDP1 CPT: 11.6µM*; VP16 counter: inconclusive; IL1B secr inh: -73.5*; DT40 TDP1 no CPT: 6.51µM*; RORgamma inh: inconclusive

Results for COc1ccc(C)cc1NC(=S)N1CC(C)OC(C)C1 (configuration not stated) ?
ELG1 repair inh: 15.7%; DT40 TDP1 CPT: -9.1%; VP16 counter: 0.6%; IL1B secr inh: 0.0; DT40 TDP1 no CPT: 18.3%; RORgamma inh: 14.6%

How did CCN(CC(=O)NC1CCS(=O)(=O)C1)c1ccc([N+](=O)[O-])cc1C#N (configuration not stated) do in these assays?
ELG1 repair inh: 11.7%; DT40 TDP1 CPT: -23.7%; IL1B secr inh: 12.0; DT40 TDP1 no CPT: 1.3%

How did COC(=O)c1c(N2C(=O)[C@H]3[C@@H](C2=O)[C@]2(C(=O)Nc4c(C)cccc42)N2CCC[C@@H]32)sc(C)c1C do in these assays?
ELG1 repair inh: 16.4µM*; DT40 TDP1 CPT: 20.6µM*; VP16 counter: -29.0%; IL1B secr inh: -24.5; DT40 TDP1 no CPT: 10.3µM*; RORgamma inh: -4.5%

How did Oc1ccc(Cl)cc1Nc1nc2ccccc2n2cnnc12 do in these assays?
DT40 TDP1 CPT: -22.5%; DT40 TDP1 no CPT: inconclusive

Results for COc1ccc(C(=O)CN2CCN(c3ccc(F)cc3)CC2)cc1 ?
ELG1 repair inh: -14.5%; DT40 TDP1 CPT: 0.7%; VP16 counter: 22.2%; IL1B secr inh: 6.5; DT40 TDP1 no CPT: -6.7%; RORgamma inh: 12.8%[1.91 µM]

How did C=C(NC(=O)C(=C)NC(=O)c1csc(C2=N[C@@H]3c4csc(n4)[C@@H]4NC(=O)c5csc(n5)[C@@H]([C@](C)(O)[C@H](C)O)NC(=O)[C@@H]5CSC(=N5)/C(=C/C)NC(=O)[C@@H]([C@H](C)O)NC(=O)c5csc(n5)[C@]3(CC2)NC(=O)[C@@H](C)NC(=O)C(=C)NC(=O)[C@@H](C)NC(=O)[C@@H]([C@@H](C)CC)N[C@H]2C=Cc3c([C@H](C)O)cc(nc3[C@@H]2O)C(=O)O[C@H]4C)n1)C(N)=O do in these assays?
VP16 counter: -0.5%[17 µM]; RORgamma inh: 1.3%[2.98 µM]

Results for Cn1nc(-c2ccccc2)c(CN2CCN(c3ncccn3)CC2)c1Cl ?
ELG1 repair inh: -2.3%; DT40 TDP1 CPT: inconclusive; VP16 counter: -8.2%; IL1B secr inh: -13.2; DT40 TDP1 no CPT: inconclusive; RORgamma inh: 23.5%

Results for Cc1onc(-c2ccccc2)c1C(=O)NNC(=S)NC(=O)c1ccc2c(c1)OCO2 ?
ELG1 repair inh: inconclusive; DT40 TDP1 CPT: -94.2%; VP16 counter: -15.2%; IL1B secr inh: 57.8; DT40 TDP1 no CPT: 1.64µM*; RORgamma inh: 2.51µM*

How did COc1ccc(NC(=O)COc2cccc3c2CCN(Cc2cccnc2)C3=O)c(OC)c1 do in these assays?
ELG1 repair inh: inconclusive; DT40 TDP1 CPT: 11.6µM*; VP16 counter: -20.0%; IL1B secr inh: -25.9; DT40 TDP1 no CPT: 10.3µM*; RORgamma inh: -32.9%

How did COc1ccc(N(CC(=O)N2CCN(c3cc(C)ccc3C)CC2)S(=O)(=O)c2c(C)noc2C)cc1 do in these assays?
ELG1 repair inh: -3.4%; DT40 TDP1 CPT: 23.1µM*; VP16 counter: -13.1%; IL1B secr inh: 0.0; DT40 TDP1 no CPT: 13µM*; RORgamma inh: 12.6%

How did Cc1cc(C)cc(NC(=O)Cc2noc3ccccc23)c1 do in these assays?
DT40 TDP1 CPT: -19.1%; DT40 TDP1 no CPT: -9.9%

What do the screens show for `O=C1CC(c2ccc(OCCCCCOc3ccc(C4CC(=O)NC4=O)cc3)cc2)C(=O)N1` (configuration not stated)?
ELG1 repair inh: inconclusive; DT40 TDP1 CPT: -26.7%; VP16 counter: -12.6%; IL1B secr inh: -131.5*; DT40 TDP1 no CPT: inconclusive; RORgamma inh: inconclusive

What do the screens show for `COc1ccccc1NC(=O)CSc1nnc2ccc(-c3ccccn3)nn12`?
ELG1 repair inh: inconclusive; DT40 TDP1 CPT: inconclusive; IL1B secr inh: -3.4; DT40 TDP1 no CPT: -9.1%

What do the screens show for `COc1cc(NC(=O)c2cc(C)nc3ccccc23)cc(OC)c1OC`?
ELG1 repair inh: 7.5%; DT40 TDP1 CPT: -16.1%; VP16 counter: 6.7%; IL1B secr inh: 25.9; DT40 TDP1 no CPT: -6.5%; RORgamma inh: 1.1%

Results for O=C(NC1CCCCC1)C(c1ccncc1)n1c(=O)c(-c2ccccc2)nc2ccccc21 (configuration not stated) ?
DT40 TDP1 CPT: -17.4%; IL1B secr inh: 2.8; DT40 TDP1 no CPT: -25.2%

What do the screens show for `COc1ccccc1CNC(=O)CCCn1nc(C)n2ccnc2c1=O`?
ELG1 repair inh: 6.7%; DT40 TDP1 CPT: 0.0%; VP16 counter: -12.3%; IL1B secr inh: -8.6; DT40 TDP1 no CPT: -14.8%; RORgamma inh: -9.5%

Results for Cc1ccccc1-c1ccc(/C=C2/SC(N3CCOCC3)=NC2=O)o1 ?
ELG1 repair inh: 8.2µM*; DT40 TDP1 CPT: 2.91µM*; VP16 counter: -7.6%; IL1B secr inh: -75.5*; DT40 TDP1 no CPT: 7.31µM*; RORgamma inh: 12.5%

What do the screens show for `CCc1cc(C(=O)NCC(c2ccc(OC)cc2)N2CCOCC2)sc1C` (configuration not stated)?
ELG1 repair inh: -9.4%; DT40 TDP1 CPT: -9.2%; IL1B secr inh: -8.0; DT40 TDP1 no CPT: -21.7%

Results for O=C(c1cc2ccccc2o1)N1CCN(Cc2nc3ccccc3s2)CC1 ?
DT40 TDP1 CPT: -6.0%; IL1B secr inh: 16.3; DT40 TDP1 no CPT: inconclusive
